# Experimental data taken from PubChem BioAssay AID1220 (Sanford-Burnham Center for Chemical Genomics, 2008).
# About 1,300 (0.68%) of roughly 190,000 compounds were called active. The full list was thinned out, with actives kept by preference. A number with no mark means an inactive call. Cut-off read from the data, not from the text of the source: active = inhibition above about 50%; inactive = the rest.
# Biological target: Mannose-6-phosphate isomerase (Homo sapiens) (UniProt P34949)
# Assay: human PMI inhibitors, high substrate, primary screen, biochemical, fluorescence intensity, high mannose 6-phosphate (AID 1220)
# Settings: recombinant PMI enzyme, coupled fluorescence intensity; at 20 µM; stronger effect = higher value
# Chain of Mannose-6-phosphate isomerase (Homo sapiens) (P34949 whole entry, looked up): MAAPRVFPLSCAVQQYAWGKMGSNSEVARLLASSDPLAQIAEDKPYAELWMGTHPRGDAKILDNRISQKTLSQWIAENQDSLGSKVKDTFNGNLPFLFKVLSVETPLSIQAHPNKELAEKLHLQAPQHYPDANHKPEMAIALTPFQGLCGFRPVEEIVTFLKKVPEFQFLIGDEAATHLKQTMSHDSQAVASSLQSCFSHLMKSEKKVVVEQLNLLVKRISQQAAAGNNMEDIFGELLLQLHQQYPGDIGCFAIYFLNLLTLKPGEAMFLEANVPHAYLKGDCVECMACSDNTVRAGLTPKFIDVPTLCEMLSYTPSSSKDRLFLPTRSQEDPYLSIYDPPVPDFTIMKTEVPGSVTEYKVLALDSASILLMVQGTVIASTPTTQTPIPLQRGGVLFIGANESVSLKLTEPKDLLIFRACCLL
row,Structure (SMILES),inhibition
1,CCC(=O)c1ccc(N2CCN(C(=O)c3cccc(F)c3)CC2)c(F)c1,7.7%
2,Oc1cc2c(cc1C(c1ccc(Br)cc1)N1CCCC1)OCO2 (configuration not stated),68.1% (active)
3,O=[N+]([O-])c1ccc2c(c1Nc1ccccc1)=NC1(CCCCC1)N=2,58.9% (active)
4,CCOc1cc(NC(=S)NC)c(OCC)cc1NC(=O)c1ccc(OC)cc1,49.8%
5,COc1ccc(S(=O)(=O)N(CC(=O)N2CCN(c3ccccc3OC)CC2)c2ccccc2)cc1,13.1%
6,O=C(Nc1ccc(S(=O)(=O)Nc2ccc(F)cc2)cc1)c1ccc(CN2CCOCC2)cc1,17%
7,CCN(C(=O)COc1cccnc1[N+](=O)[O-])C1CCS(=O)(=O)C1 (configuration not stated),43.2%
8,Cc1sc2ncnc(NCC(C)(C)N3CCOCC3)c2c1C,-3.6%
9,CC1CCN(C(=S)Nc2ccc(F)cc2)CC1,-10.5%
10,COc1cc(C=C(c2nc3ccccc3s2)c2nc3ccccc3s2)cc(OC)c1O,54.4% (active)
11,O=C(COc1ccccc1)N(Cc1cc2ccccc2[nH]c1=O)CC1CCCO1 (configuration not stated),0.7%
12,Cc1ccc(C)n1-c1ccncc1,3.1%
13,Cc1ccc2[nH]c(=O)c(-c3nc4c(C)cccn4c3NCc3ccco3)cc2c1,55.2% (active)
14,Nc1cc2c(cc1[N+](=O)[O-])OCO2,52.9% (active)
15,O=C(CN1CCOc2ccccc21)N1CCCC1,3.6%
16,CC(=O)Nc1nonc1NC(C)=O,10.7%
17,CCNC(=S)Nc1ccc(S(=O)(=O)Nc2cc(C)nc(C)n2)cc1,-7.6%
18,COc1cccc(-c2nnc(SCC(=O)Nc3cc(C)on3)n2C)c1,-5.8%
19,CC(=O)N(C)C1=C(N2CCOCC2)C(=O)c2ccccc2C1=O,33.1%
20,O=[N+]([O-])c1cc2c(cc1/C=N/n1cnnc1)OCO2,13%
21,COC(=O)Cc1ccc2oc(-c3cccnc3)nc2c1,1.9%
22,CCOC(=O)Cn1c(=O)oc2cc(S(=O)(=O)Nc3ccc(F)cc3)ccc21,-4.3%
23,CC(NC(=O)C(Cc1ccccc1)NC(=O)c1ccccc1)C(=O)O (configuration not stated),-5.7%
24,CC(=O)NC(=S)Nc1sc2c(c1C(N)=O)CCC(C)C2 (configuration not stated),-3%
25,CCOC(=O)C1CCCN(C(=O)Nc2cccc(Cl)c2)C1 (configuration not stated),2.6%

row,Structure (SMILES),inhibition
1,Cc1cccc(NC2SC(=O)NC2=O)c1 (configuration not stated),0.9%
2,S=C(Nc1ccc2c(c1)OCCO2)Nc1ccc2c(c1)OCO2,62.7% (active)
3,COC(=O)Cc1csc(Nc2ccc(F)c(Cl)c2)n1,-0.3%
4,COc1ccc(CN2CCNC(=O)C2CC(=O)N2CCCCO2)cc1OC (configuration not stated),45.9%
5,Cc1nc2ccc(NC(=O)N3CCCCC3)cc2nc1C,21.5%
6,CS(=O)(=O)N1CCN(c2ccc([N+](=O)[O-])c(SCc3ccco3)c2)CC1,43.6%
7,Cc1cc(C(=O)Nc2ccccc2C#N)n(-c2ccccc2)n1,1.2%
8,Cc1ccc(N2CCN(C(=O)c3cc(C(=O)c4ccccc4C)c[nH]3)CC2)c(C)c1,16.7%
9,CCOc1ccc(S(=O)(=O)N2CCN(c3ccccc3F)CC2)c2cccnc12,27%
10,COc1ccc(NCc2ccc(OC)c(OC)c2)cc1,60.3% (active)
11,CCCC(=O)NC(c1ccccc1Cl)c1c(O)ccc2ccccc12 (configuration not stated),13.4%
12,COc1ccc(OCC(=O)N2CCN(c3cccc(C(F)(F)F)c3)CC2)cc1,15.4%
13,O=C(CCCC(=O)N1CCc2ccccc21)N1CCc2ccccc21,-6.6%
14,CN1CCN(S(=O)(=O)c2ccc3c(c2)OCCO3)CC1,-4.9%
15,Cc1cc(C)c2c(N)c(C(=O)NNC(=O)c3ccccc3)sc2n1,2.3%
16,COc1ccc(NC(=O)Nc2ccc(N3CCOCC3)c3nonc23)c(OC)c1,55.8% (active)
17,COC(=O)COc1ccc(/C=C2/NC(=O)N(CC(=O)OC)C2=O)cc1,1.1%
18,Cc1cc(C)c(S(=O)(=O)n2cnc3ccccc32)c(C)c1,-6%
19,CCN(CC(=O)Nc1cccc(C(C)=O)c1)S(=O)(=O)c1ccc(C)cc1,-6.4%
20,C=CCn1c(O)c(CN2CCCCC2)c(C)c(C#N)c1=O,70.2% (active)
21,Cc1cccc(C=Nc2ccc3c4c(cccc24)CC3)c1O,45.4%
22,CCN(CC)c1cc(C)c2cc(NC(=O)c3cccs3)ccc2n1,10.3%
23,Clc1ccccc1-c1ccc(/C=N/n2cnnc2)o1,6.7%
24,CC1CN(C)C(C)C/C1=N/Oc1ccccc1[N+](=O)[O-] (configuration not stated),42.3%
25,Cc1c(Cl)cccc1NC(=O)Nc1ccc(C(N)=O)cc1,3.7%

row,Structure (SMILES),inhibition
1,Nc1ccccc1N=c1ssnc1Cl,38.1%
2,CCn1cnc2cc(NCc3nc4ccccc4n3Cc3ccccc3)ccc21,50.6% (active)
3,O=C(NCC1CCCO1)C(c1ccc(F)cc1)N(CC1CCCO1)C(=O)c1ccc(-c2ccccc2)[nH]1 (configuration not stated),-8.3%
4,COc1cc(CC(=O)OCC(=O)Nc2ccc([N+](=O)[O-])cc2)cc(OC)c1OC,5.9%
5,COc1ccc(CC(=O)NCc2n[nH]c(=S)n2-c2ccccc2)cc1,-0.6%
6,CCc1ccc(S(=O)(=O)/N=C2\C=CC(=O)c3ccccc32)cc1,50.7% (active)
7,Cc1ccc(N(Cc2ccc([N+](=O)[O-])cc2)C(=O)c2ccco2)cc1C,4.7%
8,COc1cc2nc3c4ccccc4n(CC#N)c3nc2cc1OC,-0.4%
9,O=C(CN1C(=O)C2C3C=CC(C4CC34)C2C1=O)NCc1ccco1 (configuration not stated),13%
10,CCN1CCN(CC(=O)NC2CCCC2)C(=O)C1=O,5.9%
11,O=C(NCc1ccccc1)Nc1cccn(Cc2ccccc2F)c1=O,20.5%
12,COc1cc(NC(=O)CCNC(=O)Cn2cnc3ccccc3c2=O)cc(OC)c1OC,10.9%
13,CSc1ccccc1NC(=O)c1onc(C)c1Cl,-2.4%
14,O=C(/C=C\c1ccco1)Oc1cccc2cccnc12,34.3%
15,O=S(=O)(c1ccc(NC(=S)Nc2ccc3c(c2)OCO3)cc1)N1CCOCC1,52.2% (active)
16,Cc1ccc2cccc(N=Cc3c(C)[nH]n(-c4ccccc4)c3=O)c2n1,-9.8%
17,CCOC(=O)N1CCC(NC(=O)c2ccc3c(c2)N(C)CCS3)CC1,55.2% (active)
18,COCCNC(=O)C1=NOC(Cn2cc(C#N)c(=O)n(C)c2=O)C1 (configuration not stated),5.3%
19,O=C(O)C1=C[C@H](c2ccc(Br)cc2)C[C@H](OCCCCO)O1,-7.2%
20,Cn1c(=O)[nH]c(=O)c2[nH]c(N(Cc3ccccc3)Cc3ccccc3)nc21,10.1%
21,COc1ccc2ccccc2c1C1CC(=O)N2CN(C)CSC2=C1C#N (configuration not stated),68.7% (active)
22,O=C(NCc1cccs1)N[C@@H](Cc1ccccc1)C(=O)O,-2.3%
23,COc1ccc(C2Nc3ccccc3C(=O)N2NS(=O)(=O)c2ccc(C)cc2)cc1 (configuration not stated),5.5%
24,COc1ccccc1-n1c(=S)[nH]c2c(sc(=S)n2-c2ccccc2)c1=O,-3.7%
25,Cc1ccc(S(=O)(=O)ON=C2CCN(S(=O)(=O)c3ccccc3)CC2)cc1,-1%

row,Structure (SMILES),inhibition
1,CN1C(=S)SC(N(O)C(=O)Nc2ccccc2)C1(C)C (configuration not stated),10.2%
2,Cc1ccccc1N=Cc1c(O)n(-c2nccs2)c(=O)c2ccccc12,16.2%
3,CNC(=S)N1N=C(c2ccccc2)CC1c1ccccc1Cl (configuration not stated),1%
4,CCCN1CCC(NC(=S)Nc2ccc(OC)c(OC)c2)CC1,-3%
5,COc1cc(N2CCCC2)ccc1C=O,23%
6,Cc1cc(S(=O)(=O)Nc2ccc(F)cc2)c(C)s1,5%
7,COc1ccc(N)cc1-n1cnnn1,-5.6%
8,O=C1CN(C(=O)c2cc(Br)c(Br)s2)c2ccccc2N1,61.5% (active)
9,CCOc1cc(/C=C2\N=C(SC)SC2=O)cc([N+](=O)[O-])c1OC(C)=O,35.6%
10,CCCCCC(=O)NC(CC(=O)OC)c1ccc2c(c1)OCO2 (configuration not stated),2.2%
11,C=CCn1c(O)c(C(CC)=NCCN2CCOCC2)c(=O)[nH]c1=O,-15.4%
12,Oc1c(Br)cc(Br)cc1C=Nc1ccc2c(c1)OCCO2,59.7% (active)
13,N#Cc1nc(-c2cccs2)oc1NCC1CCCO1 (configuration not stated),0.2%
14,Cc1ccc(-n2cc(CN3CCNC(=O)CC3)c(-c3cccc(C)c3)n2)cc1,12.5%
15,COc1ccc(CNC(=S)Nc2ccc(OC)cc2)cc1,7.4%
16,O=C(COc1ccccc1)Nc1ccc(CSc2ccccc2)cc1,2.7%
17,CCCC(=O)OCCNc1cc(SCc2ccco2)c2nonc2c1[N+](=O)[O-],40.5%
18,CCn1c(C)c(C(C)=O)c(N2CCN(c3ccc(F)cc3)CC2)nc1=S,-6.4%
19,CCc1ccc2c(c1)c1nc(C)sc1n2CC(=O)OC,5.8%
20,CCNC(=S)Nc1cc(OCC)c(NC(=O)c2ccco2)cc1OCC,52.8% (active)
21,CCOc1ccc(NC(=O)CSc2nc3c(c(=O)n2C)SC(C)C3)cc1 (configuration not stated),4.9%
22,O=C1C=C(Nc2ccc(O)cc2)CC(c2ccco2)C1 (configuration not stated),60.2% (active)
